# Results published in article PMC7862700, “An all-to-all approach to the identification of sequence-specific readers for epigenetic DNA modifications on cytosine”.
# Assays:
# Assay in all cases: DAPPL (digital affinity profiling via proximity ligation, sequencing); 10 mM Tris-HCl pH 7.5, 50 mM NaCl, 1 mM DTT, 4% glycerol, room temperature, 30 min; GST-TFs on glutathione beads, 16-mer random dsDNA library, 0.1% formaldehyde crosslink after washing; high values mean tight binding
# FLI1 = biological target: T1, FLI1 (Homo sapiens, UniProt Q01543 1-452); settings: protein: recombinant; tags: N-terminal GST; dsDNA, one strand shown
# T1 sequence: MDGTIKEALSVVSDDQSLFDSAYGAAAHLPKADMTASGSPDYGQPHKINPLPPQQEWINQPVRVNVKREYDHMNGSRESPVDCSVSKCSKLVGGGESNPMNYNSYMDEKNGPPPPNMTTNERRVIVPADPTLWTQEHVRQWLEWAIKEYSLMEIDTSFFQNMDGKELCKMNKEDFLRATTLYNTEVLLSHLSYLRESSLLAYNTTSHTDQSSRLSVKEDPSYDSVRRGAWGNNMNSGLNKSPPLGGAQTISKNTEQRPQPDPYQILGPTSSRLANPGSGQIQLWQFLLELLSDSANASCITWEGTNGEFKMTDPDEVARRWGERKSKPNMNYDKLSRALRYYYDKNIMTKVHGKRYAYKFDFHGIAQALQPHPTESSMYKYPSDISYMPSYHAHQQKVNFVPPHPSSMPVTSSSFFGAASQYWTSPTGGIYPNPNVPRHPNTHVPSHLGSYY
# Summary of the method: (§1)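 Pools of DNA-barcoded human transcription factors, expressed in yeast as GST fusions on glutathione beads and combined with a tag-only sample, were incubated with 200 nmole of a 16-mer random double-stranded DNA library. Incubation took 30 min at room temperature in Tris/NaCl/DTT/glycerol buffer and was followed by washing, 0.1% formaldehyde crosslinking, proximity ligation (BsaI/T4 ligase, 1 h, 37 °C), PCR amplification and sequencing on an Illumina NextSeq500. Binding signal is the ratio of a hexamer's read frequency for a factor to its frequency for the tag-only sample.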
# ELK1 = biological target: T2, ELK1 (Homo sapiens, UniProt P19419 1-428); settings: protein: recombinant; tags: N-terminal GST; dsDNA, one strand shown
# T2 sequence: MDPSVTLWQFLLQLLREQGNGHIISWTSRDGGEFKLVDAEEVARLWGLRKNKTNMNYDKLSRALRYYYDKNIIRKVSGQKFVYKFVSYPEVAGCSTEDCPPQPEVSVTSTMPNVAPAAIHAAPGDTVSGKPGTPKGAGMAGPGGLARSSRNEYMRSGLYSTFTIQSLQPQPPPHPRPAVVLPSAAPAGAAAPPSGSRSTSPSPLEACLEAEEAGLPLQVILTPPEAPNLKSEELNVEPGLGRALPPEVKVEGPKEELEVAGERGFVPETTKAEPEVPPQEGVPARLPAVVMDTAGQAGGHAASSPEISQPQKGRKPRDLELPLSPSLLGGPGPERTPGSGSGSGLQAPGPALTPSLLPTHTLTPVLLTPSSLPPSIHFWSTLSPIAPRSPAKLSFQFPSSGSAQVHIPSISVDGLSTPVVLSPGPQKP
# Summary of the method: as §1
# GABPA = biological target: T3, GABPA (Homo sapiens, UniProt Q06546 1-454); settings: protein: recombinant; tags: N-terminal GST; dsDNA, one strand shown
# T3 sequence: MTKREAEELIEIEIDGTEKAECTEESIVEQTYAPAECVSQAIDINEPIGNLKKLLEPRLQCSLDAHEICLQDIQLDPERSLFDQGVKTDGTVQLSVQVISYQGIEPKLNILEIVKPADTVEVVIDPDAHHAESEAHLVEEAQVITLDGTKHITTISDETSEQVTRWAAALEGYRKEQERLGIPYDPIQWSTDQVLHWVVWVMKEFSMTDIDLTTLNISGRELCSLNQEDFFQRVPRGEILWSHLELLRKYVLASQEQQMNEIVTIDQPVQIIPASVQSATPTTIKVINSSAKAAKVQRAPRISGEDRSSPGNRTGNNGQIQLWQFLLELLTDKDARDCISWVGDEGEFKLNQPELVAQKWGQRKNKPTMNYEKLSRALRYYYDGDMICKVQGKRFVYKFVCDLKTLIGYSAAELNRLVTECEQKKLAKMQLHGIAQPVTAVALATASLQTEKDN
# Summary of the method: as §1
# ERG = biological target: T4, ERG (Homo sapiens, UniProt P11308 1-479); settings: protein: recombinant; tags: N-terminal GST; dsDNA, one strand shown
# T4 sequence: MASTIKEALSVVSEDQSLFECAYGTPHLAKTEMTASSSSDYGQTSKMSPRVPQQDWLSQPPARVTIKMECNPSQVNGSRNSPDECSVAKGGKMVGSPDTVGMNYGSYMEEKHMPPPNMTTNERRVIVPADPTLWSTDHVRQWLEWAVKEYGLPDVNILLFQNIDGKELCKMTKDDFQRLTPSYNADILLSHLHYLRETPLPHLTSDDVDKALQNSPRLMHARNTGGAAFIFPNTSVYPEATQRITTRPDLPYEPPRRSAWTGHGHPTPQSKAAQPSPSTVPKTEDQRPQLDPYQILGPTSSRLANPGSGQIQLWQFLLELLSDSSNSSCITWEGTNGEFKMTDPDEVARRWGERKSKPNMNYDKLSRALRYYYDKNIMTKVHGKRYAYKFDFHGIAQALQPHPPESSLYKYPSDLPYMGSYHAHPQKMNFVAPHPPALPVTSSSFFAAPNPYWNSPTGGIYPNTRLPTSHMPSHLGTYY
# Summary of the method: as §1
# ELF1 = ELF1 (Homo sapiens, UniProt P32519 1-619); settings: protein: recombinant; tags: N-terminal GST; dsDNA, one strand shown
# ELF1, sequence (P32519 whole entry): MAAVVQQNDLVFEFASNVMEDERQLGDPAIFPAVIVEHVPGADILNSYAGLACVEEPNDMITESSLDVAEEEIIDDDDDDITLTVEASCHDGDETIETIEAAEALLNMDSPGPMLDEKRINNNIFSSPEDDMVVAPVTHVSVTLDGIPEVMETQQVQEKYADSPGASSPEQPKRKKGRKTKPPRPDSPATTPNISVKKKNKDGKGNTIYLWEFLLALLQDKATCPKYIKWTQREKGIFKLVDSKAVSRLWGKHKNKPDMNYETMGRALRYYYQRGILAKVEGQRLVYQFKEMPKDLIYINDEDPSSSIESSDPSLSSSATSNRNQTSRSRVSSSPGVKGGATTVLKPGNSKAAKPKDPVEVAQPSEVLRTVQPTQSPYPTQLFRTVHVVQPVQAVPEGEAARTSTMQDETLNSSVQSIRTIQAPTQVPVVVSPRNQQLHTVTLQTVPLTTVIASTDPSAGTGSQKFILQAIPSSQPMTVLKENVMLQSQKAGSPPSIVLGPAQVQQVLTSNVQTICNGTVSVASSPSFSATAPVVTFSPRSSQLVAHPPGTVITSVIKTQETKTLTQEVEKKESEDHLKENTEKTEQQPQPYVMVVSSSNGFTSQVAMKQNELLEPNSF
# Summary of the method: as §1
# EHF = biological target: T5, EHF (Homo sapiens, UniProt Q9NZC4 1-300); settings: protein: recombinant; tags: N-terminal GST; dsDNA, one strand shown
# T5 sequence: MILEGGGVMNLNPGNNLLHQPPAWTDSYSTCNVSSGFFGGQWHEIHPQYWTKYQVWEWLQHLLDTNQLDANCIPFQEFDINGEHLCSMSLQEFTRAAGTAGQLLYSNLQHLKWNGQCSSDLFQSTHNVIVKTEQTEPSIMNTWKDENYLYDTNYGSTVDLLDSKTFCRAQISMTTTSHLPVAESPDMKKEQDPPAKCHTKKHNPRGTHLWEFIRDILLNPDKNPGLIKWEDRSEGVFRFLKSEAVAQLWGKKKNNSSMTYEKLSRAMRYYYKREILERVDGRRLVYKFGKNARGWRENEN
# Summary of the method: as §1
# SPI1 = SPI1 (Homo sapiens, UniProt P17947 1-270); settings: protein: recombinant; tags: N-terminal GST; dsDNA, one strand shown
# Summary of the method: as §1
# SPIB = SPIB (Homo sapiens, UniProt Q01892 1-262); settings: protein: recombinant; tags: N-terminal GST; dsDNA, one strand shown
# SPIB, sequence (Q01892 whole entry): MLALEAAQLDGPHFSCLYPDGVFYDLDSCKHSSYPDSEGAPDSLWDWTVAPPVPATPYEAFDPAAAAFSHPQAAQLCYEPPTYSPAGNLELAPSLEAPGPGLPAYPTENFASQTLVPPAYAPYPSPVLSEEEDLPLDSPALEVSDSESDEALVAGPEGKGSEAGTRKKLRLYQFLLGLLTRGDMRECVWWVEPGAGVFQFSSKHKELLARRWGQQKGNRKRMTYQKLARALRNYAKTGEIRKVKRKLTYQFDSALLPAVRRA
# Summary of the method: as §1
# ELK3 = biological target: T6, ELK3 (Homo sapiens, UniProt P41970 1-407); settings: protein: recombinant; tags: N-terminal GST; dsDNA, one strand shown
# T6 sequence: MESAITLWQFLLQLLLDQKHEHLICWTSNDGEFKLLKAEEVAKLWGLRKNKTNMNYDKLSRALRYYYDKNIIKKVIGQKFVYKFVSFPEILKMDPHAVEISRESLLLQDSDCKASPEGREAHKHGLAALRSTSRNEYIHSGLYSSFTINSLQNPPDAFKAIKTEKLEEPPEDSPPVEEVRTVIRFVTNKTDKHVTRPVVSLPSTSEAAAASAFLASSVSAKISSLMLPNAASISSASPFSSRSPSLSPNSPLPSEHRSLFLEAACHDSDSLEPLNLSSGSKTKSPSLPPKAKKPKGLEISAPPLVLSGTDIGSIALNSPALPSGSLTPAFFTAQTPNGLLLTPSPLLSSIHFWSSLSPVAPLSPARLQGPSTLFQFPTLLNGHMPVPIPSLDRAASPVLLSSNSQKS
# Summary of the method: as §1
# FEV = biological target: T7, FEV (Homo sapiens, UniProt Q99581 1-238); settings: protein: recombinant; tags: N-terminal GST; dsDNA, one strand shown
# T7 sequence: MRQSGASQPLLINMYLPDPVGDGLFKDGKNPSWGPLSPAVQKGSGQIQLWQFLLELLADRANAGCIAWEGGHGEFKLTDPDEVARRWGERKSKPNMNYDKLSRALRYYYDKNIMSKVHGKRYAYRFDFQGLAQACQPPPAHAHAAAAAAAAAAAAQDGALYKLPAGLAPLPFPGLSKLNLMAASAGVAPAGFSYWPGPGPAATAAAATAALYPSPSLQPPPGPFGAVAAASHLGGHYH
# Summary of the method: as §1
# ETV5 = ETV5 (Homo sapiens, UniProt P41161 1-510); settings: protein: recombinant; tags: N-terminal GST; dsDNA, one strand shown
# ETV5, sequence (P41161 whole entry): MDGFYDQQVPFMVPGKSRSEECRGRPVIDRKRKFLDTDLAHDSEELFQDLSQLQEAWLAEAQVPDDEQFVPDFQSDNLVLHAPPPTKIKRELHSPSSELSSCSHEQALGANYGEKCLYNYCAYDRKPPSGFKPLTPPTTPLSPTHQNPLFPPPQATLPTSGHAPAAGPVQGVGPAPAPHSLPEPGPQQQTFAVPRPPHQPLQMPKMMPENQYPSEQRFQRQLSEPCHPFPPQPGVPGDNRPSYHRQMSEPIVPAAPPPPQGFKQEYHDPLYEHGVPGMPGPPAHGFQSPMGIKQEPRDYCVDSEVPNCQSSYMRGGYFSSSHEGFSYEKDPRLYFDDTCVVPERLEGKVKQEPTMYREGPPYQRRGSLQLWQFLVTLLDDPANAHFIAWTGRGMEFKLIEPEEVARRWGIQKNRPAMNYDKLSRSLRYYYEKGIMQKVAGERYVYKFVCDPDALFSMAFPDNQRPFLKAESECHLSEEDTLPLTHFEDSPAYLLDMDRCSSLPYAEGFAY
# Summary of the method: as §1
# HSF1 = HSF1 (Homo sapiens, UniProt Q00613 1-529); settings: protein: recombinant; tags: N-terminal GST; chain copies: 3; dsDNA, one strand shown
# HSF1, sequence (Q00613 whole entry): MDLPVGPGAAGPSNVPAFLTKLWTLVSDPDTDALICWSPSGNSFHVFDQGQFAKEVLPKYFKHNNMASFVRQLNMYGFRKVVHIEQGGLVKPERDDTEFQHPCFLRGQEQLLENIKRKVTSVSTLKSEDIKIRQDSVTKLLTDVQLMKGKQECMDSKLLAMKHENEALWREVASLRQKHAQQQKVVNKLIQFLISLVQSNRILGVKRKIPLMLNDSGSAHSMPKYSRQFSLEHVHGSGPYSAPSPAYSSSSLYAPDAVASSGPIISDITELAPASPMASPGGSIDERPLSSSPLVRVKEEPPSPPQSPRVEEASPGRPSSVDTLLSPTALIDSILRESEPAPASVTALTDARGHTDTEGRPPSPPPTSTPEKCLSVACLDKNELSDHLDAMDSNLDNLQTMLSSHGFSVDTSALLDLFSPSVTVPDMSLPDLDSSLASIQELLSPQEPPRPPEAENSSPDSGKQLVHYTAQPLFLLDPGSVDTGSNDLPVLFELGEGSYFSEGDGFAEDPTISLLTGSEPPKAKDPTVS
# Summary of the method: as §1
# SPIC = biological target: T8, SPIC (Homo sapiens, UniProt Q8N5J4 1-248); settings: protein: recombinant; tags: N-terminal GST; dsDNA, one strand shown
# T8 sequence: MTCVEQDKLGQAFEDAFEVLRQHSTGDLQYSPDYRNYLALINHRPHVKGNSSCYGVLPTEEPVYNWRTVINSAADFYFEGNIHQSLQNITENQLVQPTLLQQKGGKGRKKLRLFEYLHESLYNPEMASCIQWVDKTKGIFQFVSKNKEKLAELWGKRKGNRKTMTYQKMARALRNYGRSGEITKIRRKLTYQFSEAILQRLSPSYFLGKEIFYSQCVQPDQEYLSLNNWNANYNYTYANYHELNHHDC
# Summary of the method: as §1
# ELF4 = ELF4 (Homo sapiens, UniProt Q99607 1-663); settings: protein: recombinant; tags: N-terminal GST; dsDNA, one strand shown
# ELF4, sequence (Q99607 whole entry): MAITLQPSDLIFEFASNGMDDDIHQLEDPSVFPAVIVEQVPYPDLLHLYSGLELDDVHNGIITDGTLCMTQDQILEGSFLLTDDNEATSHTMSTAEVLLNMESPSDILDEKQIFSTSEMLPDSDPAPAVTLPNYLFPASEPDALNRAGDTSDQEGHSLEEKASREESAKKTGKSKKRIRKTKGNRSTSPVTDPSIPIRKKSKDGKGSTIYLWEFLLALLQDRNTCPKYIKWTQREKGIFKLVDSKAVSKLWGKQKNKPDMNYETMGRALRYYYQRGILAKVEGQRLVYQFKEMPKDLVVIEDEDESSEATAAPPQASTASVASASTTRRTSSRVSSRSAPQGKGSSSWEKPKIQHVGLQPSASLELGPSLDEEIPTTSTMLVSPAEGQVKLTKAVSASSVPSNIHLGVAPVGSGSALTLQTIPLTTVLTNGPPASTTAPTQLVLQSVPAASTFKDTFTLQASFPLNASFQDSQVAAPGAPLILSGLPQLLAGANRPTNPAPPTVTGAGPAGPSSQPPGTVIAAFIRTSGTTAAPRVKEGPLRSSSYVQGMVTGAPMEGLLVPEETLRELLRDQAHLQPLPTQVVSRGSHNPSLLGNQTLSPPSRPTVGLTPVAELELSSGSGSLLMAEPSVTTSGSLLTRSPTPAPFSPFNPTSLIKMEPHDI
# Summary of the method: as §1
# ELK4 = biological target: T9, ELK4 (Homo sapiens, UniProt P28324-2 1-405); settings: protein: recombinant; tags: N-terminal GST; dsDNA, one strand shown
# T9 sequence: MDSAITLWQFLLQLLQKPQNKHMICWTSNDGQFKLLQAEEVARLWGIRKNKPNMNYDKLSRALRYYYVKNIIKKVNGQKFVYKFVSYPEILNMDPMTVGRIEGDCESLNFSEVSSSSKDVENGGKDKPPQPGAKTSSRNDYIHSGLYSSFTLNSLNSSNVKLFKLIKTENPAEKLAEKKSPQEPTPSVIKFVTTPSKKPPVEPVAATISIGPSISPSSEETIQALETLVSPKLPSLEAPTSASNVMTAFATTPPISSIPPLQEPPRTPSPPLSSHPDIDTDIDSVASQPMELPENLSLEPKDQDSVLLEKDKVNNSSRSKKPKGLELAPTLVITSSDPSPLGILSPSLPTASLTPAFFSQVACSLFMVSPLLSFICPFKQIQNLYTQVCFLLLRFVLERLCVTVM
# Summary of the method: as §1
# ETV2 = biological target: T10, ETV2 (Homo sapiens, UniProt O00321 1-342); settings: protein: recombinant; tags: N-terminal GST; dsDNA, one strand shown
# T10 sequence: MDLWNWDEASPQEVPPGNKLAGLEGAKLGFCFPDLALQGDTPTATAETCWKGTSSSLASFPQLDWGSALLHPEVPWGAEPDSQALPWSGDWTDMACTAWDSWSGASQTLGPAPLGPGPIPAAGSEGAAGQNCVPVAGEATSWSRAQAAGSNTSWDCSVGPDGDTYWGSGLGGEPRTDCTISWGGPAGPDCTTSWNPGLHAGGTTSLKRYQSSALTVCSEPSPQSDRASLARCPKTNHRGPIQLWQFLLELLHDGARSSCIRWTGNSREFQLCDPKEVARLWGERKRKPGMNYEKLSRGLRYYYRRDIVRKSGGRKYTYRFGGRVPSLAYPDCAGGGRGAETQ
# Summary of the method: as §1
# ELF3 = biological target: T11, ELF3 (Homo sapiens, UniProt P78545 1-371); settings: protein: recombinant; tags: N-terminal GST; dsDNA, one strand shown
# T11 sequence: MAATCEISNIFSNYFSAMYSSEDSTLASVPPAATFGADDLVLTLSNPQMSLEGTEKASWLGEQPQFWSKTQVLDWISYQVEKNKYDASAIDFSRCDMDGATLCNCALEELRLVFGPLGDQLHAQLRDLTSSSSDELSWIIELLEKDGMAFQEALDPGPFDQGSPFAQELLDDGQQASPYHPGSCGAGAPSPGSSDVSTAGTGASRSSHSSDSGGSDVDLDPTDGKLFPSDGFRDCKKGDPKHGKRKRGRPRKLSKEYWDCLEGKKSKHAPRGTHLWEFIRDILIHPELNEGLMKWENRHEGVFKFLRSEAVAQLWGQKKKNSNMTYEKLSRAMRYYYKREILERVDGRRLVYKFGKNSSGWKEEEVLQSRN
# Summary of the method: as §1
# CRX = CRX (Homo sapiens, UniProt O43186 1-299); settings: protein: recombinant; tags: N-terminal GST; dsDNA, one strand shown
# CRX, sequence (O43186 whole entry): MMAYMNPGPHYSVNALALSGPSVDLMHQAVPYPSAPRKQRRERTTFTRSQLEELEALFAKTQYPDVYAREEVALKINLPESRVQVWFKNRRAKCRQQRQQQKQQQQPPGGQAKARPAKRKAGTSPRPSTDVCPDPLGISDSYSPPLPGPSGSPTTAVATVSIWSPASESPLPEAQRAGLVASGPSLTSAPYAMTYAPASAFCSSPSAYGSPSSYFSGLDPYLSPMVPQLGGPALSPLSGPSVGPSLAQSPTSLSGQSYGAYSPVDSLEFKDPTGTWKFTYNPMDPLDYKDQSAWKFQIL
# Summary of the method: as §1
# ETV1 = ETV1 (Homo sapiens, UniProt P50549 1-477); settings: protein: recombinant; tags: N-terminal GST; dsDNA, one strand shown
# ETV1, sequence (P50549 whole entry): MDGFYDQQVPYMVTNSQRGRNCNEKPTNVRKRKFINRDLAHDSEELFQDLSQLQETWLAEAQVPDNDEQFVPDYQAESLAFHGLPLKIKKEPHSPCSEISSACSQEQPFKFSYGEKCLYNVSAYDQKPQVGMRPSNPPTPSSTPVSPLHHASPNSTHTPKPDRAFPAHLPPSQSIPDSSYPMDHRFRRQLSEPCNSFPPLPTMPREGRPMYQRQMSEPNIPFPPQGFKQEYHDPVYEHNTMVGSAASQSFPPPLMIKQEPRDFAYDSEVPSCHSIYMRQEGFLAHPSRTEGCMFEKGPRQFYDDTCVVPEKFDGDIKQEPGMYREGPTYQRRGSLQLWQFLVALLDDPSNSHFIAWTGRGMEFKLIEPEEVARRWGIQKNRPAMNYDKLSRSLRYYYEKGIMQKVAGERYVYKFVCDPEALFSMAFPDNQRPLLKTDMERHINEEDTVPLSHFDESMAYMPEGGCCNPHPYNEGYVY
# Summary of the method: as §1
sequence,measurement,setting,value
TACCTT,binding signal,FLI1,"1.36 fold enrichment (6-mer frequency, TF over GST control)"
same,binding signal,ELK1,"1.33 fold enrichment (6-mer frequency, TF over GST control)"
same,binding signal,GABPA,"1.36 fold enrichment (6-mer frequency, TF over GST control)"
same,binding signal,ERG,"1.42 fold enrichment (6-mer frequency, TF over GST control)"
same,binding signal,ELF1,"1.3 fold enrichment (6-mer frequency, TF over GST control)"
same,binding signal,EHF,"1.47 fold enrichment (6-mer frequency, TF over GST control)"
same,binding signal,SPI1,"1.33 fold enrichment (6-mer frequency, TF over GST control)"
same,binding signal,SPIB,"1.42 fold enrichment (6-mer frequency, TF over GST control)"
same,binding signal,ELK3,"1.23 fold enrichment (6-mer frequency, TF over GST control)"
same,binding signal,FEV,"1.34 fold enrichment (6-mer frequency, TF over GST control)"
same,binding signal,ETV5,"1.4 fold enrichment (6-mer frequency, TF over GST control)"
same,binding signal,HSF1,"1.3 fold enrichment (6-mer frequency, TF over GST control)"
same,binding signal,SPIC,"1.3 fold enrichment (6-mer frequency, TF over GST control)"
same,binding signal,ELF4,"1.38 fold enrichment (6-mer frequency, TF over GST control)"
same,binding signal,ELK4,"1.46 fold enrichment (6-mer frequency, TF over GST control)"
same,binding signal,ETV2,"1.6 fold enrichment (6-mer frequency, TF over GST control)"
same,binding signal,ELF3,"1.31 fold enrichment (6-mer frequency, TF over GST control)"
same,binding signal,CRX,"1.55 fold enrichment (6-mer frequency, TF over GST control)"
same,binding signal,ETV1,"1.5 fold enrichment (6-mer frequency, TF over GST control)"
